# According to PubChem BioAssay (NCATS):
# Records with an inconclusive call do not appear. Active and inactive are the calls of the source. Calls follow the shape of the dose curve; as a rule, active = well fitted curve in the direction sought with a large enough effect; inconclusive = small, poorly fitted or top-dose-only effect, or another doubt; inactive = no such curve, though single readings can be large; an effect the other way counts as inactive or inconclusive.
# System: not listed separately
# Assay: qHTS of pediatric cancer cell lines to identify multiple opportunities for drug repurposing: Confirmatory screen for U-2 OS cells (AID 1347122); also: nearly all actives have a fitted effect of over 65% in size;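 as to activity change, negative = cytotoxicity: plate controls were DMSO for no effect and bortezomib for full effect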
# Details: U-2 OS osteosarcoma cell viability; series mostly up to 45.9 µM; activity change, negative = cytotoxicity: at the top concentration
# Method in brief: (§1)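 Cells (500-1,000/well) in growth media were settled 5 h at 37 degrees C, then given compounds for 48 h. Viability was read as CellTiter-Glo luminescence. Primary runs used MIPE at 11 points (0.78 nM-46 µM) and NPC at 8 points (0.59 nM-46 µM); follow-ups used 11 points.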
# Potency is read from the fitted curve at half-maximal effect.
SMILES,Potency,outcome,"activity change, negative = cytotoxicity"
Oc1c(Br)cc(Br)c2cccnc12,14.7 µM (active),–,–
COC(=O)c1nc(Cl)c(Cl)nc1N,2.61 µM (active),–,–
Nc1ccc([N+](=O)[O-])cc1O,–,inactive,–
CCOC(=O)c1ccccc1O,–,–,9.75% (inactive)
CCCSc1ccc2nc(NC(=O)OC)[nH]c2c1,1 µM (active),–,–

# System: not listed separately
# Assay: qHTS of pediatric cancer cell lines to identify multiple opportunities for drug repurposing: Confirmatory screen for Rh41 cells (AID 1347123);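 also: 48 h compound exposure; nearly all actives have a fitted effect of over 60% in size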;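 as to activity change, negative = cytotoxic: plate controls were DMSO for no effect and bortezomib for full effect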
# Details: Rh41 rhabdomyosarcoma cells, viability/cytotoxicity qHTS; series mostly up to 97.2 µM; activity change, negative = cytotoxic: at the top concentration
# Method in brief: as §1
SMILES,Potency,"activity change, negative = cytotoxic"
COC(=O)c1nc(Cl)c(Cl)nc1N,1.31 µM (active),–
CN(C)c1ccc(C(=C2C=CC(=[N+](C)C)C=C2)c2ccccc2)cc1,0.414 µM (active),–
Nc1ccc([N+](=O)[O-])cc1O,–,-18.5% (inactive)
CCOC(=O)c1ccccc1O,–,-1.24% [at 45.9 µM] (inactive)
CCCSc1ccc2nc(NC(=O)OC)[nH]c2c1,1.12 µM (active),–
N=C1N=C(N)c2cc3ccccc3cc21,30.2 µM (active),–
COc1cccc2c1C(=O)c1c(O)c3c(c(O)c1C2=O)C[C@@](O)(C(=O)CO)C[C@@H]3O[C@H]1C[C@H](N)[C@H](O[C@@H]2CCCCO2)[C@H](C)O1,2.93 µM (active),–

# System: not listed separately
# Assay: qHTS of pediatric cancer cell lines to identify multiple opportunities for drug repurposing: Confirmatory screen for RD cells (AID 1347124);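 also: cells exposed to compound for 48 h before viability readout; nearly all actives have a fitted effect of over 65% in size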; as to activity change, negative = cytotoxic: % is scaled to controls: 0 for no effect and ±100 for the full control effect
# Details: RD rhabdomyosarcoma cell viability; series mostly up to 97.2 µM; activity change, negative = cytotoxic: at the top concentration
# Method in brief: as §1
SMILES,Potency,"activity change, negative = cytotoxic"
COC(=O)c1nc(Cl)c(Cl)nc1N,2.61 µM (active),–
[O-][n+]1ccccc1SSc1cccc[n+]1[O-],–,-95% [at 29.5 µM] (inactive)
CN(C)c1ccc(C(=C2C=CC(=[N+](C)C)C=C2)c2ccccc2)cc1,1.31 µM (active),–
COC(=O)Nc1nc2ccc(C(=O)C3CC3)cc2[nH]1,2.33 µM (active),–
CCCSc1ccc2nc(NC(=O)OC)[nH]c2c1,2.51 µM (active),–
N=C1N=C(N)c2cc3ccccc3cc21,–,7.33% (inactive)

# System: not listed separately
# Assay: qHTS of pediatric cancer cell lines to identify multiple opportunities for drug repurposing: Confirmatory screen for Rh18 cells (AID 1347125); also: nearly all actives have a fitted effect of over 55% in size; as to activity change, negative = cytotoxic: % is scaled to controls: 0 for no effect and ±100 for the full control effect
# Details: Rh18 rhabdomyosarcoma cells, viability; series mostly up to 45.9 µM; activity change, negative = cytotoxic: at the top concentration
# Method in brief: as §1
SMILES,"activity change, negative = cytotoxic",Potency
Oc1c(Br)cc(Br)c2cccnc12,-36.2% (inactive),–
COC(=O)c1nc(Cl)c(Cl)nc1N,–,20.8 µM (active)
CN(C)c1ccc(C(=C2C=CC(=[N+](C)C)C=C2)c2ccccc2)cc1,–,1.04 µM (active)
COC(=O)Nc1nc2ccc(C(=O)C3CC3)cc2[nH]1,-10.1% (inactive),–
Nc1ccc([N+](=O)[O-])cc1O,-14.8% [at 95.5 µM] (inactive),–

# System: not listed separately
# Assay: qHTS of pediatric cancer cell lines to identify multiple opportunities for drug repurposing: Confirmatory screen for Rh30 cells (AID 1347126); also: nearly all actives have a fitted effect of over 55% in size; as to activity change, negative = cytotoxic: % is scaled to controls: 0 for no effect and ±100 for the full control effect
# Details: Rh30 rhabdomyosarcoma cell viability; series mostly up to 97.2 µM; activity change, negative = cytotoxic: at the top concentration
# Method in brief: as §1
SMILES,Potency,"activity change, negative = cytotoxic"
COC(=O)c1nc(Cl)c(Cl)nc1N,16.5 µM (active),–
CN(C)c1ccc(C(=C2C=CC(=[N+](C)C)C=C2)c2ccccc2)cc1,0.104 µM (active),–
COC(=O)Nc1nc2ccc(C(=O)C3CC3)cc2[nH]1,–,0% [at 45.9 µM] (inactive)
Nc1ccc([N+](=O)[O-])cc1O,–,-7.49% (inactive)
N=C1N=C(N)c2cc3ccccc3cc21,47.9 µM (active),–
COc1cccc2c1C(=O)c1c(O)c3c(c(O)c1C2=O)C[C@@](O)(C(=O)CO)C[C@@H]3O[C@H]1C[C@H](N)[C@H](O[C@@H]2CCCCO2)[C@H](C)O1,5.85 µM (active),–

# System: not listed separately
# Assay: qHTS of pediatric cancer cell lines to identify multiple opportunities for drug repurposing: Confirmatory screen for Saos-2 cells (AID 1347127); also: nearly all actives have a fitted effect of over 60% in size
# Details: Saos-2 osteosarcoma cell viability
# Method in brief: as §1
row,SMILES,Potency
1,COC(=O)c1nc(Cl)c(Cl)nc1N,2.61 µM (active)
2,[O-][n+]1ccccc1SSc1cccc[n+]1[O-],1.82 µM (active)
3,CN(C)c1ccc(C(=C2C=CC(=[N+](C)C)C=C2)c2ccccc2)cc1,0.522 µM (active)
4,COC(=O)Nc1nc2ccc(C(=O)C3CC3)cc2[nH]1,1.31 µM (active)
5,CCCSc1ccc2nc(NC(=O)OC)[nH]c2c1,1.58 µM (active)

# System: not listed separately
# Assay: qHTS of pediatric cancer cell lines to identify multiple opportunities for drug repurposing: Confirmatory screen for OHS-50 cells (AID 1347128);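 also: compound exposure lasted 48 h at 37 degrees C; nearly all actives have a fitted effect of over 55% in size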; as to activity change, negative = cytotoxic: % is scaled to controls: 0 for no effect and ±100 for the full control effect
# Details: OHS-50 osteosarcoma cells viability; series mostly up to 45.9 µM; activity change, negative = cytotoxic: at the top concentration
# Method in brief: as §1
SMILES,"activity change, negative = cytotoxic",Potency
Oc1c(Br)cc(Br)c2cccnc12,-11.2% (inactive),–
COC(=O)c1nc(Cl)c(Cl)nc1N,–,18.5 µM (active)
CN(C)c1ccc(C(=C2C=CC(=[N+](C)C)C=C2)c2ccccc2)cc1,–,2.61 µM (active)
COC(=O)Nc1nc2ccc(C(=O)C3CC3)cc2[nH]1,–,1.31 µM (active)
Nc1ccc([N+](=O)[O-])cc1O,-13.3% [at 95.5 µM] (inactive),–
CCOC(=O)c1ccccc1O,-20.4% (inactive),–
CCCSc1ccc2nc(NC(=O)OC)[nH]c2c1,–,2.51 µM (active)
N=C1N=C(N)c2cc3ccccc3cc21,–,42.7 µM (active)

# System: not listed separately
# Assay: qHTS of pediatric cancer cell lines to identify multiple opportunities for drug repurposing: Confirmatory screen for SK-N-SH cells (AID 1347129);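 also: cells exposed to compound for 48 h before viability read; nearly all actives have a fitted effect of over 60% in size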;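 as to activity change, negative = cytotoxic: plate controls were DMSO for no effect and bortezomib control for full effect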
# Details: SK-N-SH neuroblastoma cell viability; series mostly up to 97.6 µM; activity change, negative = cytotoxic: at the top concentration
# Method in brief: as §1
SMILES,Potency,"activity change, negative = cytotoxic"
COC(=O)c1nc(Cl)c(Cl)nc1N,4.69 µM (active),–
[O-][n+]1ccccc1SSc1cccc[n+]1[O-],3.23 µM (active),–
CN(C)c1ccc(C(=C2C=CC(=[N+](C)C)C=C2)c2ccccc2)cc1,1.32 µM (active),–
Nc1ccc([N+](=O)[O-])cc1O,–,-0.77% (inactive)
CCOC(=O)c1ccccc1O,–,-0.828% [at 46.1 µM] (inactive)
CCCSc1ccc2nc(NC(=O)OC)[nH]c2c1,6.31 µM (active),–
N=C1N=C(N)c2cc3ccccc3cc21,38.2 µM (active),–
COc1cccc2c1C(=O)c1c(O)c3c(c(O)c1C2=O)C[C@@](O)(C(=O)CO)C[C@@H]3O[C@H]1C[C@H](N)[C@H](O[C@@H]2CCCCO2)[C@H](C)O1,2.35 µM (active),–

# Biological target: N-terminal Xaa-Pro-Lys N-methyltransferase 1 (Homo sapiens) (UniProt Q9BV86)
# Sequence (Q9BV86 whole entry, looked up): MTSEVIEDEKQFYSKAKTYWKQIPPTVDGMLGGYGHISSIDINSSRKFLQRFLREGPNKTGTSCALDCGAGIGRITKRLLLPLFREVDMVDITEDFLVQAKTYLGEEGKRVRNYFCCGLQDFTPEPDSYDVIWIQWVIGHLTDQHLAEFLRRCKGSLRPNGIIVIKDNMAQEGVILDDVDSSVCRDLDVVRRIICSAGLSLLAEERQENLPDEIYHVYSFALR
# Assay: qHTS Assay for Inhibitors of N-terminal methyltransferase 1 (NTMT1): LOPAC validation of the NTMT1 SAHH-coupled ThioGlo3 Assay (AID 1347143); also: nearly all actives have a fitted effect of over 70% in size
# Details: recombinant NTMT1, SAHH-coupled ThioGlo3 fluorescence; series mostly up to 114 µM; activity change, negative = inhibition: at the top concentration
# Method in brief: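 Fluorescence read-out (excitation 340nm, emission 450nm) of SAH-derived thiol, measured via SAHH coupling and ThioGlo3, taken immediately and after a 30 min room-temperature reaction, then normalized to the background read. Enzyme: NTMT1 at 125nM; cofactor SAM 100uM in the added reagent.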
SMILES,"activity change, negative = inhibition",Potency
CNc1ncnc2c1ncn2[C@@H]1O[C@H](CO)C(O)[C@H]1O (stereo partly drawn),-18.1% (inactive),–
OC[C@H]1O[C@@H](n2cnc3c(NC4CCCC4)ncnc32)[C@H](O)C1O (stereo partly drawn),-16.7% (inactive),–
CNC(=O)[C@H]1O[C@@H](n2cnc3c(NCc4cccc(I)c4)ncnc32)[C@H](O)C1O (stereo partly drawn),-20% (inactive),–
O=C(NOCC1CC1)c1cc(Br)c(F)c(F)c1Nc1ccc(I)cc1Cl,-14.2% (inactive),–
OCC1O[C@H]([S-])C(O)[C@@H](O)[C@@H]1O.[Au+] (stereo partly drawn),1550% (inactive),–
C=C[C@H]1CN2CC[C@@H]1C[C@H]2[C@H](O)c1ccnc2ccc(OC)cc12,–,56.2 µM (active)
COc1ccc(/C=C/c2nc(NCCCN(C)C)c3ccccc3n2)cc1,–,50.1 µM (active)
NC(=O)C(=O)O,-7.49% (inactive),–
CO/N=C(\C(=O)N[C@@H]1C(=O)N2C(C(=O)O)=C(COC(C)=O)CS[C@H]12)c1csc(N)n1 (stereo in doubt),21.5% (inactive),–
Oc1cc2c(cc1O)CN(C(=S)NCCc1ccc(Cl)cc1)CCC2,–,20 µM (active)
CC[C@@H](C)[C@H]1O[C@]2(CC[C@@H]1C)C[C@@H]1C[C@@H](C/C=C(\C)[C@@H](O[C@H]3C[C@H](OC)[C@@H](O[C@H]4C[C@H](OC)[C@@H](O)[C@H](C)O4)[C@H](C)O3)[C@@H](C)/C=C/C=C3\CO[C@@H]4[C@H](O)C(C)=C[C@@H](C(=O)O1)[C@]34O)O2,4.08% (inactive),–
NCC1OC(OC2C(O)[C@@H](OC3C(O)C(N)CC(N)C3OC3OC(CO)C(O)C(O)C3N)O[C@@H]2CO)C(N)C(O)C1O (stereo partly drawn),-12% (inactive),–
Cc1cc2c(cc1Cl)N(C(=O)Nc1ccc(Oc3cccnc3C)nc1)CC2,–,8.91 µM (active)
C[C@H](Cc1ccccc1)Nc1ncnc2c1ncn2[C@@H]1O[C@H](CO)C(O)[C@H]1O (stereo partly drawn),-18.6% (inactive),–
O=C(c1cc(O)c(O)c([N+](=O)[O-])c1)c1ccccc1F,–,56.2 µM (active)
NC(=O)C1=CN(C2OC(COP(=O)(O)OP(=O)(O)OC[C@H]3O[C@@H](n4cnc5c(N)ncnc54)[C@H](OP(=O)(O)O)C3O)C(O)C2O)C=CC1 (stereo partly drawn),-27.8% (inactive),–
C[N+](C)(C)CCOP(=O)(O)OP(=O)([O-])OC[C@H]1O[C@@H](n2ccc(N)nc2=O)[C@H](O)C1O (stereo partly drawn),-6.45% (inactive),–
CCCCC#Cc1nc(NC)c2ncn([C@@H]3O[C@H](CO)[C@@H](O)C3O)c2n1 (stereo partly drawn),–,39.8 µM (active)
O=[N+]([O-])c1ccc(CSc2ncnc3c2ncn3[C@@H]2O[C@H](CO)C(O)[C@H]2O)cc1 (stereo partly drawn),-26.2% (inactive),–
COc1ccc(NC(=O)/C=C/c2ccc(Cl)cc2)cc1,128% (inactive),–
Nc1ncnc2c1ncn2[C@@H]1O[C@H](CO)C(O)[C@H]1O (stereo partly drawn),–,2.24 µM (active)
Nc1nc(SCc2ccc([N+](=O)[O-])cc2)c2ncn([C@@H]3O[C@H](CO)C(O)[C@H]3O)c2n1 (stereo partly drawn),-27.9% (inactive),–
CNC(=O)[C@H]1O[C@@H](n2cnc3c(NCc4ccc(N)cc4)ncnc32)[C@H](O)C1O (stereo partly drawn),-16.8% (inactive),–
Nc1nc(Cl)nc2c1ncn2[C@@H]1O[C@H](CO)C(O)[C@H]1O (stereo partly drawn),-18.6% (inactive),–
C=C/C(C)=C/[C@@]1(C)SC(=O)C(C)=C1O,-2.03% (inactive),–
N=c1ccn2c(n1)O[C@H]1C(O)[C@@H](CO)O[C@H]12 (stereo partly drawn),-5.71% (inactive),–
CC(C)(C)NCC(O)COc1nsnc1N1CCOCC1 (stereo not drawn),-21.7% (inactive),–
Nc1nc(Nc2ccccc2)nc2c1ncn2[C@@H]1O[C@H](CO)C(O)[C@H]1O (stereo partly drawn),–,39.8 µM (active)
